23 compounds from PubChem BioAssay (EPA / NIEHS) can be followed below.

Test [1] concerns the target human RAR-related Orphan Receptor beta (RORb), RORB (gene 6096) (UniProt Q92753). In words: ATG_RORb_TRANS: Attagene TRANS-FACTORIAL HepG2 Assay for human RAR-related Orphan Receptor beta (RORb) (AID 2283010; active means hit-call score of the fitted dose curve at least 0.9, where 1 is the maximum). The procedure, abridged: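 HepG2 cells transiently transfected with GAL4-UAS reporter units expressing chimeric NR-Gal4 protein; reporter mRNA measured 24 h after dosing by RT-PCR, 6-FAM labelling and capillary electrophoresis. Gain-of-signal fitted relative to DMSO baseline.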

The target in test [2] is human RAR-related Orphan Receptor gamma (RORg), RORC (gene 6097) (UniProt P51449). In words: ATG_RORg_TRANS: Attagene TRANS-FACTORIAL HepG2 Assay for human RAR-related Orphan Receptor gamma (RORg) (AID 2283011; active means hit-call score of the fitted dose curve at least 0.9, where 1 is the maximum;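 on AC50: potency for induction of reporter transcripts above DMSO so activators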). In a few lines: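 Activity is scored as increase in GAL4-UAS reporter mRNA over DMSO, detected by fluorescent RT-PCR and capillary electrophoresis in HepG2 cells transiently expressing a RORg-Gal4 chimera, 24 h after dosing.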

The target of test [3] is Retinoic acid receptor RXR-alpha (Homo sapiens) (UniProt P19793). Description: ATG_RXRa_TRANS: Attagene TRANS-FACTORIAL HepG2 Assay for human Retinoid X Receptor alpha (RXRa) (AID 2283012; active means hit-call score of the fitted dose curve at least 0.9, where 1 is the maximum). The procedure, abridged: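 HepG2 cells transiently transfected with GAL4-UAS reporter units and chimeric RXRa-Gal4 protein, treated 24 h. Reporter mRNA measured by RT-PCR, fluorescent labelling, HpaI digestion and capillary electrophoresis. Induction fitted against DMSO.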

Read-out in test [4]: E-selectin (Homo sapiens) (UniProt P16581)
In words: BSK_3C_Eselectin: BioMAP Diversity Plus: 3C Assay for Eselectin Biomarker Activity (AID 2283015).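 On outcome: cell surface E-selectin protein quantified by ELISA 24 h after dosing.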 The following applies: primary human endothelial cells (HUVEC); actives raise or lower the signal. In a few lines:
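Human vascular endothelium from umbilical vein is exposed to test chemicals for 24 h. E-selectin levels are read by ELISA and compared with DMSO controls.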

Read-out in test [5]: Interleukin-1 alpha (IL1a), IL1A (gene 3552)
In words: BSK_BE3C_IL1a: BioMAP Diversity Plus: BE3C Assay for Interleukin-1 alpha (IL1a) Biomarker Activity (AID 2283016). To be noted: primary human bronchial epithelial cells; actives raise or lower the signal. In a few lines: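 Human primary bronchial epithelial cells, 24 h chemical exposure; IL-1a quantified by ELISA, fitted bidirectionally against DMSO. Cytotoxicity assessed in parallel by SRB total-protein staining at the time of measurement.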

Read-out in test [6]: Monocyte Chemoattractant Protein-1 (MCP1), CCL2 (gene 6347)
Description: BSK_3C_MCP1: BioMAP Diversity Plus: 3C Assay for Monocyte Chemoattractant Protein-1 (MCP1) Biomarker Activity (AID 2283017). To be noted: primary human endothelial cells (HUVEC); actives raise or lower the signal. In a few lines: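 Endothelial cells from human umbilical vein are dosed with chemical, cultured 24 h, then assayed for MCP-1 by ELISA; both increases and decreases are modelled against DMSO controls.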

Read-out in test [7]: Monocyte Chemoattractant Protein-1 (MCP1), CCL2 (gene 6347)
In words: BSK_4H_MCP1: BioMAP Diversity Plus: 4H Assay for Monocyte Chemoattractant Protein-1 (MCP1) Biomarker Activity (AID 2283018). To be noted: primary human endothelial cells (HUVEC); actives raise or lower the signal. In a few lines:
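Human umbilical vein endothelial cells (4H system) exposed to chemicals for 24 h in 96-well format. MCP-1 measured by ELISA; bidirectional fitting against DMSO, with SRB total-protein staining in parallel cultures for cytotoxicity.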

Read-out in test [8]: Human Leukocyte Antigen - DR isotype (HLADR), HLA-DRA (gene 3122)
Description: BSK_3C_HLADR: BioMAP Diversity Plus: 3C Assay for Human Leukocyte Antigen - DR isotype (HLADR) Biomarker Activity (AID 2283019).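 Further: ELISA of cell-surface HLA-DR on HUVEC 24 h after dosing.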 To be noted: primary human endothelial cells (HUVEC); actives raise or lower the signal. The procedure, abridged: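 Endothelial cells from human umbilical vein are treated with test chemical; after 24 h, HLA-DR levels are measured by ELISA. Data are fitted in both directions using DMSO as the baseline.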

In test [9] the target is human Retinoid X Receptor beta (RXRb), RXRB (gene 6257) (UniProt P28702). In words: ATG_RXRb_TRANS: Attagene TRANS-FACTORIAL HepG2 Assay for human Retinoid X Receptor beta (RXRb) (AID 2283013; active means hit-call score of the fitted dose curve at least 0.9, where 1 is the maximum). In a few lines: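 HepG2 cells were transiently transfected with multiplexed GAL4-UAS reporters and a chimeric RXRb-Gal4 construct, then exposed for 24 h. Reporter mRNA was quantified by RT-PCR, FAM labeling, HpaI digestion and capillary electrophoresis; gain of signal was scored against DMSO.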

The target in test [10] is human Thyroid Receptor alpha (THRa1), THRA (gene 7067) (UniProt P10827). Description: ATG_THRa1_TRANS: Attagene TRANS-FACTORIAL HepG2 Assay for human Thyroid Receptor alpha (THRa1) (AID 2283014; active means hit-call score of the fitted dose curve at least 0.9, where 1 is the maximum). The procedure, abridged: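 First, HepG2 cells receive multiple GAL4-UAS reporter units and the chimeric receptor. They are then dosed for 24 h, after which RNA is reverse-transcribed, amplified, labelled, HpaI-cut and sized by capillary electrophoresis; gain relative to DMSO is scored.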

Several values for one entry are separate records, joined by “and”; a condition that tells them apart may be missing. Equal entries are not always repeated. Records with an inconclusive call do not appear. A structure can be active in one record and inactive in another. Activity calls are given as the source filed them. How the source made its calls, unless noted: active means hit-call score of the fitted dose curve at least 0.9, where 1 is the maximum; inactive means score below 0.9.

Sequence of human Thyroid Receptor alpha (THRa1), THRA (gene 7067) (P10827 whole entry, looked up, the tested form may be a part): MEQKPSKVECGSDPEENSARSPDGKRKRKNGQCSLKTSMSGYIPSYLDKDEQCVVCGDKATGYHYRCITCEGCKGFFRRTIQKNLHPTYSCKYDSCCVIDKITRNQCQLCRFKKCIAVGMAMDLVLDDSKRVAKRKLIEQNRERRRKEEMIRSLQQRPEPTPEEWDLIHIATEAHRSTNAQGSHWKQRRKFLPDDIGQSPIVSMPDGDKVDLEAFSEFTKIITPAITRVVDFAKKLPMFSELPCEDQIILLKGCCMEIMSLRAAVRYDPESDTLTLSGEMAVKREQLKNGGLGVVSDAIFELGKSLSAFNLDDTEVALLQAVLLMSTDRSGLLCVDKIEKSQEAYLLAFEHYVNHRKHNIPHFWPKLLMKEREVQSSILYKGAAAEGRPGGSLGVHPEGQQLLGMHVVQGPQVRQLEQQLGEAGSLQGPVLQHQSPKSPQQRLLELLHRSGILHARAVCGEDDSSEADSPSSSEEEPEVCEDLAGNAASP
Sequence of Retinoic acid receptor RXR-alpha (Homo sapiens) (P19793 whole entry, looked up, the tested form may be a part): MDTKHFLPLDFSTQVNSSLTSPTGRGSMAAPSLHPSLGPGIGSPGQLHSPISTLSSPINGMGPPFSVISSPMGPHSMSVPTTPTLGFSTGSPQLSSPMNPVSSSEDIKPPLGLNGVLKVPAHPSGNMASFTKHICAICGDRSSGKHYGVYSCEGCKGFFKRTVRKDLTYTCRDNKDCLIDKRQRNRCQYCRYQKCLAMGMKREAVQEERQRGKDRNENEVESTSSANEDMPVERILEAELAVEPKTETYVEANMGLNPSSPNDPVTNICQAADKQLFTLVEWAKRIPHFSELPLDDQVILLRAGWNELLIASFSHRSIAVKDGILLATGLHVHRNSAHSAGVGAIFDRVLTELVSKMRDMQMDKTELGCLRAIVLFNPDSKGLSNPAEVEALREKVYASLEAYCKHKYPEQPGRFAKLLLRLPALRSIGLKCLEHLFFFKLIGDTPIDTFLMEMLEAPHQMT
Sequence of human RAR-related Orphan Receptor gamma (RORg), RORC (gene 6097) (P51449 whole entry, looked up, the tested form may be a part): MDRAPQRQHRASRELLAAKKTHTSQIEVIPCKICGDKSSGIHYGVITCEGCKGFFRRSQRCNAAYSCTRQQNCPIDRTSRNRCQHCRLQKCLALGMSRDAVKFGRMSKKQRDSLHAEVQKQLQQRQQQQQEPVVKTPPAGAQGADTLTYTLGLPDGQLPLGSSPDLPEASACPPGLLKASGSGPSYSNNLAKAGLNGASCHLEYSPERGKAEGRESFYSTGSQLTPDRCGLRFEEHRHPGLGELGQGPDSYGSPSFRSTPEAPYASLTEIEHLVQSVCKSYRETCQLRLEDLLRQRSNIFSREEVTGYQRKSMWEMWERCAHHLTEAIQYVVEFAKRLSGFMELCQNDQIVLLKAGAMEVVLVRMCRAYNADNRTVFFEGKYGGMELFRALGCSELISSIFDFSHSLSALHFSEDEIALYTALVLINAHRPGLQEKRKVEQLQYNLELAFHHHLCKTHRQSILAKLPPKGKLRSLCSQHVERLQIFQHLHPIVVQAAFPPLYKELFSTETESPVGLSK
Sequence of E-selectin (Homo sapiens) (P16581 whole entry, looked up): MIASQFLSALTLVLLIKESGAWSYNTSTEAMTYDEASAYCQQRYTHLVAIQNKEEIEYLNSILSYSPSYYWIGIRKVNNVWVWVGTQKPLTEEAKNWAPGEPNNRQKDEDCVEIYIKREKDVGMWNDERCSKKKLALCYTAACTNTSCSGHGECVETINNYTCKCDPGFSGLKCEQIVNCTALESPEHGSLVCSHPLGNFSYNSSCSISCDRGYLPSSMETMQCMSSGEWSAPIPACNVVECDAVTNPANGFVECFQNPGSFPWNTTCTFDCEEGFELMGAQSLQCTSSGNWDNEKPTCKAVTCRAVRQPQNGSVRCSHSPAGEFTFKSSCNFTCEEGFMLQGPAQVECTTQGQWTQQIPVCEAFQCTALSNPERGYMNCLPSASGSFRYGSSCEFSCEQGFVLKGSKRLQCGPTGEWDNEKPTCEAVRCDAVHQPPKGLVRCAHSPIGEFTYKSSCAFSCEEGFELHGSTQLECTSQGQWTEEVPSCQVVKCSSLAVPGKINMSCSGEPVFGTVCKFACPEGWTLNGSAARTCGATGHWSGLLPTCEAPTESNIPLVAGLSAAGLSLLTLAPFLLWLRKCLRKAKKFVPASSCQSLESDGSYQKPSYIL
Sequence of human Retinoid X Receptor beta (RXRb), RXRB (gene 6257) (P28702 whole entry, looked up, the tested form may be a part): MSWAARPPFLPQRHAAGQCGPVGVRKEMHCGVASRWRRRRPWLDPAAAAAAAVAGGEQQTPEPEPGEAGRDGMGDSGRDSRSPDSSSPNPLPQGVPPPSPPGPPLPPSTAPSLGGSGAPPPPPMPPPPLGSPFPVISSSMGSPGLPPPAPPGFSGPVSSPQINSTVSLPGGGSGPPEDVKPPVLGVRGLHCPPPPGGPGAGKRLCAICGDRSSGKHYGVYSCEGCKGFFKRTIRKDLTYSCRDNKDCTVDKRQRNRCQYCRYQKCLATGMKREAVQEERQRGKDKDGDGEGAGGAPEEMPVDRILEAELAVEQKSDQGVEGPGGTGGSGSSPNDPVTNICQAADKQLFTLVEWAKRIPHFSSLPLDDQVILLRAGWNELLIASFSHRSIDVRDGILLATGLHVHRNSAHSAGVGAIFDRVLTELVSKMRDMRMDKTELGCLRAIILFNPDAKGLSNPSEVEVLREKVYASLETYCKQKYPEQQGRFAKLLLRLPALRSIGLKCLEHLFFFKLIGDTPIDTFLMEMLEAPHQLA
Sequence of human RAR-related Orphan Receptor beta (RORb), RORB (gene 6096) (Q92753 whole entry, looked up, the tested form may be a part): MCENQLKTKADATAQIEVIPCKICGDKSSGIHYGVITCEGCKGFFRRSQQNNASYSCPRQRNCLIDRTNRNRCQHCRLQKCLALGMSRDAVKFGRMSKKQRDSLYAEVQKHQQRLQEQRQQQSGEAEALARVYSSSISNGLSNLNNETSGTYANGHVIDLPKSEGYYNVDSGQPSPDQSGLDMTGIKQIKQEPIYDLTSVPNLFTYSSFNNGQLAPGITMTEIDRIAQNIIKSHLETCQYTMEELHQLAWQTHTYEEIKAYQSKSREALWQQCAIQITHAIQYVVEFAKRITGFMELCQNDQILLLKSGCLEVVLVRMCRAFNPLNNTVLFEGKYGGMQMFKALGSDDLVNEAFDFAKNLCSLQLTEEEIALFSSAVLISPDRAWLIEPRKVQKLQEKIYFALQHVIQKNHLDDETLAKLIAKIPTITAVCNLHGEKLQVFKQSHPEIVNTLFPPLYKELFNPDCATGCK

As for `O=S(=O)(O)C(F)(F)C(F)(F)C(F)(F)C(F)(F)C(F)(F)C(F)(F)C(F)(F)F`, the compound was classed as inactive in test [1], in test [2], in [3], in test [4], in test [5] and in test [6]. Also, the result in test [7] and in test [8] was inactive.

With `Cc1cc(C)cc(O)c1`, the compound was classed as inactive in [1], in [3], in [9] and in [10].

Regarding `CCCCCCOC(=O)c1ccccc1O`, the outcome in test [1], in [2] and in test [5] was inactive. For the same compound, the AC50 in test [4] was 38.5 µM (active) and 46.9 µM (active); in test [6], 41.9 µM (active) and 38 µM (active); in [7], 33.5 µM (active) and 34.3 µM (active).

With `O=C(O)C(F)(F)C(F)(F)C(F)(F)C(F)(F)F`, the compound was classed as inactive in test [1], in test [2], in test [3], in test [9], in test [4] and in test [5]. Besides, the result in test [6], in [7] and in test [8] was inactive.

Consider `O=C(O)C(F)(F)C(F)(F)C(F)(F)F`, for which the compound was called inactive in test [1], in test [2], in test [3], in [10], in test [4] and in [5]. Further, the result in test [6] and in test [7] was inactive.

Turning to `O=C(O)C(F)(F)C(F)(F)C(F)(F)C(F)(F)C(F)(F)C(F)(F)C(F)(F)C(F)(F)C(F)(F)C(F)(F)C(F)(F)C(F)(F)F`, the compound was classed as inactive in test [1], in test [2], in test [3], in [10], in test [4] and in test [5]. In addition, the outcome in test [6] and in [7] was inactive.

Take `FC(F)(F)C(F)(F)C(F)(F)C(F)(F)C(F)(F)C(F)(F)CC1CO1` (centres undefined): the result in [1], in test [2], in test [3], in test [10], in test [4] and in test [5] was inactive. Also, the result in [6] and in test [7] was inactive.

On to `[Co]`, for which the call in test [1], in test [2], in test [3], in test [9] and in [10] was inactive.

For the compound `CCCCCCCCCCCCCCCC[N+](C)(C)Cc1ccccc1`, the outcome in [1], in test [2], in test [3], in [9] and in test [10] was inactive. Also, the half-maximal activity concentration (AC50) in [4] was 7.67 µM (active); in [5] it was 8.81 µM (active); in test [6], 5 µM (active); in test [7] it was 1.37 µM (active).

Consider `O=C(O)C(F)(F)C(F)(F)OC(F)(F)F`, for which the outcome in [1], in [2], in [10], in [4], in test [5] and in [6] was inactive. Further, in test [7], the outcome was inactive.

For the compound `COC(OC(C)=O)c1ccccc1` (centres undefined), the compound was called inactive in test [1], in test [2], in test [3] and in test [10].

Regarding `O=C(O)C(F)(F)C(F)(F)C(F)(F)C(F)(F)C(F)(F)C(F)(F)C(F)(F)C(F)(F)Cl`, the call in test [1], in test [2], in test [3], in test [10], in test [4] and in test [7] was inactive. The AC50 in test [4] is 23.8 µM (active); in [5], 25.1 µM (active) and 23.6 µM (active); in [6], 47.5 µM (active) and 30 µM (active).

On to `Nc1ccc(S(=O)(=O)Nc2nccs2)cc1`, for which the compound was classed as inactive in [1].

As to `O=C(O)C(F)(F)C(F)(F)C(F)(F)C(F)(F)C(F)(F)C(F)(F)C(F)(F)C(F)(F)C(F)(F)C(F)(F)C(F)(F)C(F)(F)C(F)(F)F`, the outcome in [1], in test [2], in test [3], in [9], in test [10] and in test [4] was inactive. The outcome in test [5], in test [6], in test [7] and in [8] was inactive.

Turning to `C1COCCN1`, the result in test [1], in test [2], in [3], in test [9] and in [10] was inactive.

Take `C=CC(F)(F)C(F)(F)C(F)(F)C(F)(F)C(F)(F)C(F)(F)C(F)(F)C(F)(F)C=C`: the call in [1], in test [2], in [3], in test [4], in [5] and in test [6] was inactive. Also, the result in test [7] and in test [8] was inactive.

In the case of `CCN(Cc1cccc(S(=O)(=O)O)c1)c1ccc(C(=C2C=CC(=[N+](CC)Cc3cccc(S(=O)(=O)O)c3)C=C2)c2ccc(O)cc2S(=O)(=O)[O-])cc1`, the compound was called inactive in test [1], in test [2], in test [3] and in test [9].

`FC(F)(F)C(F)(F)C(F)(F)C(F)(F)C(F)(F)CCI`: the result in [1], in test [2], in test [3], in test [10], in test [4] and in test [5] was inactive. Further, the result in test [6] and in [7] was inactive. The AC50 in [9] is 35.9 µM (active).

On to `CC(C)(C)c1ccc(OC2CCCCC2O)cc1` (centres undefined), for which the compound was classed as inactive in [1], in [2] and in test [10]. Besides, the AC50 in test [3] is 26.2 µM (active).

For `O=P(O)(O)OCCC(F)(F)C(F)(F)C(F)(F)C(F)(F)C(F)(F)C(F)(F)F`, the compound was called inactive in [1], in test [2], in test [3], in [10], in test [4] and in [5]. Also, the outcome in test [6], in [7] and in [8] was inactive.

Consider `CC(C)(C)C(=O)CC(=O)C(F)(F)C(F)(F)C(F)(F)F`, for which the compound was called inactive in [1], in test [2], in test [4], in [5], in test [6] and in test [7].

With `Cc1cccc(N(C)C)c1`, the call in test [1], in test [2] and in [10] was inactive.

As for `O=C(O)C(F)(F)C(F)(F)C(F)(F)C(F)(F)C(F)(F)C(F)(F)C(F)(F)C(F)(F)C(F)(F)C(F)F`, the outcome in test [1], in test [10], in test [4], in test [6] and in test [7] was inactive. Also, the AC50 in [2] is 50 µM (active); in test [9], 66 µM (active); in [5], 17.8 µM (active) and 14.6 µM (active); in test [6], 47.1 µM (active); in test [7], 30 µM (active).
